IL1B secr inh: qHTS for Inhibitors of Inflammasome Signaling: IL-1-beta AlphaLISA Primary Screen | THP-1 LPS/ATP IL-1B secretion, AlphaLISA, 16 h; stronger effect = lower value | activity change, % at 57.5 µM | 360,000 compounds, 4.7% hits | AID 743279, 2014; in the data active = activity change below about -50%; inconclusive = mostly about -30% to -49%
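Secreted IL-1B measured by AlphaLISA bead assay after 16 h compound exposure of THP-1 cells; compounds (final up to 57.5 uM) added 1 h before LPS (250 ng/mL) and ATP (1.25 mM) stimulation; lower signal means less secretion.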
TDP1 inh: qHTS Assay for Inhibitors of Tyrosyl-DNA Phosphodiesterase (TDP1). 350,000 compounds, 0.28% hits. Tyrosyl-DNA phosphodiesterase 1 (Homo sapiens), Q9NUW8. AID 485290, 2010. Potency, µM (highest dose often 130 µM), inactives show at the highest dose activity change, negative = inhibition, most hits filed as inhibitors. recombinant TDP1, AlphaScreen DNA substrate cleavage; note: potency is the fitted concentration of half-maximal effect; nearly all actives have a fitted effect of over 40% in size
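Tdp1 1 nM final; 15 min RT w/ cpd; substrate 15 nM, 5 min; beads 10 ug/ml, 10 min; AlphaScreen read. Neg ctrl: no enzyme.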
TDP1 cell noCPT: qHTS for Inhibitors of human tyrosyl-DNA phosphodiesterase 1 (TDP1): qHTS in cells in absence of CPT; DT40 Tdp1-/- hTDP1 cells, no CPT, ATP luminescence, 48 h; Potency, µM (doses to about 46.2 µM), without a hit: at the top dose activity change, negative = growth inhibition, actives largely listed as inhibitors; 420,000 compounds, 15% hits; AID 686978, 2013; note: potency is the fitted concentration of half-maximal effect; nearly all actives have a fitted effect of over 55% in size
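Seeded 400 DT40-hTDP1 cells/well (vehicle DMSO, no 20 nM CPT); pinned compounds; ≥48 hr at 37 °C; CellTiter-Glo luminescence as viability measure.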
Six1-Eya2 blk: qHTS Assay for Inhibitors of the Six1/Eya2 Interaction; AlphaScreen GST-Six1/His-Eya2 binding, biochemical; stronger effect = lower value; 360,000 compounds, 0.56% hits; AID 651725, 2012; activity change, % (test concentration not listed); Homeobox protein SIX1 (Homo sapiens) + Protein phosphatase EYA2 (Homo sapiens), …; in the data active = activity change below about -65%; inconclusive = mostly about -30% to -63%
Target sequence (O00167 whole entry, looked up): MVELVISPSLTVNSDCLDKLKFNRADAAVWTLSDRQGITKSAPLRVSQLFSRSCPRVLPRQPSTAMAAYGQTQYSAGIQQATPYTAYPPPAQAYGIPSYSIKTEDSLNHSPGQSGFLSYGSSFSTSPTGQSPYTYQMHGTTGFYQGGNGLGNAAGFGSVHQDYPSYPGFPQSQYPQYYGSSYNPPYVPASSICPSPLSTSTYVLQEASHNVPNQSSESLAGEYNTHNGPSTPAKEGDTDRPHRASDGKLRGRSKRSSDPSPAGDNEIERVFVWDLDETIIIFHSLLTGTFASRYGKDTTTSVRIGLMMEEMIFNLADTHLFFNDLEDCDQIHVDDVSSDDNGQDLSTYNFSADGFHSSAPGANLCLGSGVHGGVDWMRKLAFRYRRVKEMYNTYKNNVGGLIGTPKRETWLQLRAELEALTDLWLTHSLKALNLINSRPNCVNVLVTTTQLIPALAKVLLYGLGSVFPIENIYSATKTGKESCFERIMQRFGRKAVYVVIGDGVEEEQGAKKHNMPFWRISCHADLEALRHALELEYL
Target sequence (Q15475 whole entry, looked up): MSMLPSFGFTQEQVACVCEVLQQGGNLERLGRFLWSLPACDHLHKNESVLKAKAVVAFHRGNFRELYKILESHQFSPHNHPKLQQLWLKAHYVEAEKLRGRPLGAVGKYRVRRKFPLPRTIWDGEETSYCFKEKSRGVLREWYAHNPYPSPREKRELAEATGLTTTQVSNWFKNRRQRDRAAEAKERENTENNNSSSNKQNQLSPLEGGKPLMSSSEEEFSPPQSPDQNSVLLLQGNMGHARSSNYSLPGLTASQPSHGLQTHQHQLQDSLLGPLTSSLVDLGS
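GST-Six1 + His-Eya2 (5X stock: 250/500 nM); Tris pH 8.0, 300 mM NaCl, 0.05% BSA, 0.02% Tween 20; GSH donor/Ni acceptor beads; 1 h 37 °C dark; AlphaScreen readout.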
CtBP-E1A blk: qHTS Assay for Inhibitors of the CtBP/E1A Interaction. CtBP / adenovirus E1A interaction (AlphaScreen). 340,000 compounds, 0.49% hits. activity change, % (no concentration beside the values). AlphaScreen GST-E1A/His-CtBP binding, 1536-well; stronger effect = lower value; in the data active = activity change below about -65%; inconclusive = mostly about -30% to -63%
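Steps: dispense buffer (Tris pH 8.0, NaCl 300 mM, TCEP 1 mM, BSA, Tween 20); add 5X protein mix (GST-E1A, His-CtBP, 125 nM each); pin 23 nL compound; 2 h at 37 °C, dark; add 5X beads (50 ug/mL); 1 h; read.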
DT40 TDP1 CPT: qHTS for Inhibitors of human tyrosyl-DNA phosphodiesterase 1 (TDP1): qHTS in cells in presence of CPT | chicken DT40 Tdp1-/-;hTDP1 cells + 20 nM CPT, ATP luminescence, 48 h | Potency, µM (top dose mostly 46.2 µM), for inactives: top-dose activity change, negative = growth inhibition, most hits filed as inhibitors | 420,000 compounds, 12% hits; note: potency is the fitted concentration of half-maximal effect; nearly all actives have a fitted effect of over 55% in size
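Chicken DT40 Tdp1-/- cells complemented with human TDP1, 400 cells/well, exposed to compounds plus 20 nM camptothecin for at least 48 h at 37 C; viability read as ATP content by CellTiter-Glo luminescence.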
An asterisk follows results filed as active; ? = inconclusive; . = no result shown; [ ] = another dose, or the depositor's remark. Compounds with a hit are over-represented: about 18% of the library has one in this group of screens. Unless noted, calls come from the whole dose curve; as a rule, active = well fitted curve in the direction sought with a large enough effect; inconclusive = small, poorly fitted or top-dose-only effect, or another doubt; inactive = no such curve, though single readings can be large; an effect the other way counts as inactive or inconclusive. % is set by controls: 0 for no effect and ±100 for the full control effect.

SMILES	IL1B secr inh	TDP1 inh	TDP1 cell noCPT	Six1-Eya2 blk	CtBP-E1A blk	DT40 TDP1 CPT
Cn1nc(C(C)(C)C)cc1C(=O)N1CCCCC1c1cc(C(=O)Nc2cccc3c2CCCC3)no1 (stereo unspecified)	0	.	?	-5	-24	?
O=C1CCCCC1C(Nc1ccc(Br)cc1)c1ccccc1 (stereo unspecified)	-72*	7%	1%	-15	10	2%
O=C(Nc1nnc(-c2ccccc2)o1)c1nc2ccccc2s1	75	.	?	-8	-12	?
Cc1ccc(-c2nc(CN(C)C3CCOCC3)c(C)o2)s1	0	-5%	6%	1	-8	-1%
CCOc1ccc(-c2cccc(NS(=O)(=O)c3c(C)cc(C)cc3C)c2)nn1	.	3%	23µM*	.	.	?
Cc1cc(=O)n2c(C(=O)Nc3ccc(C(=O)OC(C)C)cc3)c(C(=O)Nc3ccccc3)sc2n1	21	6%	15µM*	0	.	?
COc1cc(OC)c2c(-c3cccc(-c4ccc(CO)cc4)c3)cc(=O)oc2c1	5	1%[56.1 µM]	0.58µM*	-8	-10	1.3µM*
CCOCCCn1c(SCC(=O)Nc2oc(C)c3c(C)n[nH]c(=O)c23)nc2ccccc2c1=O	-25	.	?	-8	-6	23µM*
CCCSc1ncc(Cl)c(C(=O)N(Cc2ccc(N(C)C)cc2)C2CCS(=O)(=O)C2)n1 (stereo unspecified)	.	10%	?	.	.	?
Cc1ccc(NC(=O)Cn2c(SCc3cccc(F)c3)nc3ccncc32)c(C)c1	.	5%	?	.	.	?
CCOc1ccc2nc(N3CCCC3C(=O)N3CCC(c4nc5ccccc5o4)CC3)nc(C)c2c1 (stereo unspecified)	.	.	-20%	.	.	-2%
CC(=O)Nc1cc(-c2ccc(S(C)(=O)=O)cc2)cn2c(-c3ccc(F)c(Cl)c3)cnc12	?	.	16µM*	2	-2	18µM*
CCOC(=O)C1=C(CC)Nc2ccccc2N/C1=N\S(=O)(=O)c1ccccc1F	38	3%	3%	1	.	0%
CCC(=O)Oc1ccc(/C=C(\C#N)c2nc3ccccc3[nH]2)cc1OC	.	-7%[12.3 µM]	?	.	.	?
Cc1ccc(CN=Cc2[nH]c3ccc(Br)c(Cl)c3c2O)cc1	0	-7%	21µM*	-7	-3	?
Cn1cccc1/C=C1\CCc2ccccc2C1=O	?	9%	?	-25	?	?
COc1ccc(-c2cc(C(=O)N3CCCCC3C)no2)cc1OC (stereo unspecified)	.	4%	-17%	.	.	-3%
COc1ccc(C)cc1NC(=O)c1ccc2c(Cl)c3c(nc2c1)CCC3	.	1%	-18%	.	.	-1%
Cc1c(C(=O)NCCc2ccc(S(N)(=O)=O)cc2)sc2nc3n(c(=O)c12)CCCC3	.	0%	-13%	.	.	-3%
Cc1onc(-c2ccccc2)c1C(=O)N/N=C/c1cccs1	-2	4%	?	-4	.	-4%
Cc1c(C(=O)NCc2ccc3c(c2)OCO3)oc2ccc(S(=O)(=O)N3CCC(C)CC3)cc12	78	-2%	15µM*	-2	-1	15µM*
